About 410 targets per protein were measured; listed, in parts, are those with the strongest signals and a random draw of the rest.
Key:
Test in all cases: glycan array binding signal (z-score within array); higher = stronger binding
Settings in all cases: glycan notation: IUPAC condensed, linker removed
[1] = biological target: Fuc(a1-2)[Gal(a1-3)]Gal(b1-4)Glc
Summary of the method: (§1)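 Arrays were curated from the Consortium for Functional Glycomics database, 3228 in total, and kept only where the protein sequence was available. Binding is expressed as a within-array Z-score. This score was averaged across arrays of the same protein sequence at different concentrations or buffers and across linkers, and negative values can be read as non-binding.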

[2] = biological target: Fuc(a1-2)[Gal(a1-3)]Gal(b1-4)GlcNAc
Summary of the method: as §1

[3] = biological target: Fuc(a1-2)[Gal(a1-3)]Gal(b1-4)GlcNAc(b1-2)Man(a1-3)[Fuc(a1-2)[Gal(a1-3)]Gal(b1-4)GlcNAc(b1-2)Man(a1-6)]Man(b1-4)GlcNAc(b1-4)GlcNAc
Summary of the method: as §1

[4] = biological target: Fuc(a1-2)[GalNAc(a1-3)]Gal(b1-3)GlcNAc(b1-2)Man(a1-3)[Fuc(a1-2)[GalNAc(a1-3)]Gal(b1-3)GlcNAc(b1-2)Man(a1-6)]Man(b1-4)GlcNAc(b1-4)GlcNAc
Summary of the method: as §1

[5] = biological target: Fuc(a1-2)[GalNAc(b1-3)]Gal
Summary of the method: as §1

[6] = biological target: Fuc(a1-3)[Gal(b1-4)]GlcNAc
Summary of the method: as §1

[7] = biological target: Fuc(a1-3)[Gal3S(b1-4)]GlcNAc6S
Summary of the method: as §1

Gal(a1-3)Gal(b1-3)GlcNAc = biological target: Gal(a1-3)Gal(b1-3)GlcNAc
Summary of the method: as §1

Gal(a1-4)Gal(b1-4)Glc = biological target: Gal(a1-4)Gal(b1-4)Glc
Summary of the method: as §1

Gal(a1-6)Glc = biological target: Gal(a1-6)Glc
Summary of the method: as §1

[8] = biological target: Gal(b1-3)Gal(b1-4)GlcNAc(b1-2)Man(a1-3)[Gal(b1-3)Gal(b1-4)GlcNAc(b1-2)Man(a1-6)]Man(b1-4)GlcNAc(b1-4)GlcNAc
Summary of the method: as §1

[9] = biological target: Gal(b1-3)GalNAc(b1-4)Gal(b1-4)Glc
Summary of the method: as §1

[10] = biological target: Gal(b1-3)GalNAc(b1-4)[Neu5Ac(a2-3)]Gal(b1-4)Glc
Summary of the method: as §1

[11] = biological target: Gal(b1-3)GlcNAc(b1-2)Man(a1-3)[Gal(b1-3)GlcNAc(b1-2)Man(a1-6)]Man(b1-4)GlcNAc(b1-4)GlcNAc
Summary of the method: as §1

[12] = biological target: Gal(b1-3)GlcNAc(b1-3)Gal(b1-3)GlcNAc
Summary of the method: as §1

[13] = biological target: Gal(b1-3)GlcNAc(b1-3)Gal(b1-4)[Fuc(a1-3)]GlcNAc(b1-6)[Gal(b1-3)GlcNAc(b1-3)]Gal(b1-4)Glc
Summary of the method: as §1

Gal(b1-4)Glc = biological target: Gal(b1-4)Glc
Summary of the method: as §1

[14] = biological target: Gal(b1-4)GlcNAc(b1-2)[Gal(b1-4)GlcNAc(b1-4)]Man(a1-3)[Gal(b1-4)GlcNAc(b1-2)Man(a1-6)]Man(b1-4)GlcNAc(b1-4)GlcNAc
Summary of the method: as §1

[15] = biological target: Gal(b1-4)GlcNAc(b1-3)[Gal(b1-4)GlcNAc(b1-6)]GalNAc
Summary of the method: as §1

[16] = biological target: Gal(b1-4)GlcNAc(b1-6)[Gal(b1-3)]GalNAc
Summary of the method: as §1

[17] = biological target: Gal3S(b1-4)[Fuc(a1-3)]Glc
Summary of the method: as §1

[18] = biological target: GalNAc(a1-3)GalNAc(a1-3)Gal(a1-4)Gal(b1-4)GlcNAc
Summary of the method: as §1

[19] = biological target: GalNAc(b1-3)Gal(a1-6)Gal(b1-4)Glc
Summary of the method: as §1

Glc(b1-6)Glc = biological target: Glc(b1-6)Glc
Summary of the method: as §1

[20] = biological target: GlcNAc(a1-4)Gal(b1-4)GalNAc
Summary of the method: as §1

[21] = biological target: GlcNAc(a1-4)Gal(b1-4)GlcNAc(b1-3)Gal(b1-4)[Fuc(a1-3)]GlcNAc(b1-3)Gal(b1-4)[Fuc(a1-3)]GlcNAc
Summary of the method: as §1

Man(a1-6)Man = biological target: Man(a1-6)Man
Summary of the method: as §1

Man(b1-4)GlcNAc = biological target: Man(b1-4)GlcNAc
Summary of the method: as §1

[22] = biological target: Neu5Ac(a2-3)Gal(b1-3)GlcNAc(b1-3)GalNAc
Summary of the method: as §1

[23] = biological target: Neu5Ac(a2-3)Gal(b1-4)[Fuc(a1-3)]GlcNAc(b1-3)Gal(b1-4)[Fuc(a1-3)]GlcNAc(b1-3)Gal(b1-4)[Fuc(a1-3)]GlcNAc
Summary of the method: as §1

[24] = biological target: Neu5Ac(a2-6)Gal(b1-4)GlcNAc(b1-2)Man(a1-3)[Gal(b1-4)GlcNAc(b1-2)Man(a1-6)]Man(b1-4)GlcNAc(b1-4)GlcNAc
Summary of the method: as §1

[25] = biological target: Neu5Ac(a2-6)Gal(b1-4)GlcNAc(b1-2)Man(a1-6)Man(b1-4)GlcNAc(b1-4)GlcNAc
Summary of the method: as §1

[26] = biological target: Neu5Ac(a2-6)Gal(b1-4)GlcNAc(b1-2)Man(a1-6)[GlcNAc(b1-2)Man(a1-3)]Man(b1-4)GlcNAc(b1-4)GlcNAc
Summary of the method: as §1

[27] = biological target: Neu5Ac(a2-8)Neu5Ac(a2-8)Neu5Ac(a2-3)Gal(b1-4)Glc
Summary of the method: as §1

[28] = biological target: Neu5Ac(a2-8)Neu5Ac(a2-8)Neu5Ac(a2-3)[GalNAc(b1-4)]Gal(b1-4)Glc
Summary of the method: as §1

[29] = biological target: Neu5Gc(a2-3)Gal(b1-3)GlcNAc
Summary of the method: as §1

B1: SspB (Streptococcus gordonii), P16952 (protein)
chain: MKNKKEVYGFRKSKVAKTLCGAVLGTALIAFADKAVFADEVTETTSTSTVEVATTGNPATNLPEAQGEMSQVAKESQAKAGSKESALPVEVSSADLDKAVADAKSAGVKVVQDETKDKGTATTATDNAQKQDEIKSDYAKQAEEIKTTTEAYKKEVAAHQAETDKINAENKAADDKYQKDLKSHQEEVEKINTANATAKAEYEAKLAQYQKDLATVKKANEDSQQDYQNKLSAYQTELARVQKANAEAKEAYEKAVKENTAKNEALKVENEAIKQRNETAKATYEAAMKQYEADLAAIKKANEDNDADYQAKLAAYQTELARVQKANAEAKEAYDKAVKENTAKNTAIQAENEAIKQRNETAKATYDAAVKKYEADLAAVKQANATNEADYQAKLAAYQTELARVQKANADAKATYEKAVEDNKAKNAAIKAENEEIKQRNAVAKTDYEAKLAKYEADLAKYKKEFAAYTAALAEAESKKKQDGYLSEPRSQSLNFKSEPNAIRTIDSSVHQYGQQELDALVKSWGISPTNPDRKKSRAYSYFNAINSNNTYAKLVLEKDKPVDVTYTGLKNSSFNGKKISKVVYTYTLKETGFNDGTKMTMFASSDPTVTAWYNDYFTSTNINVKVKFYDEEGQLMNLTGGLVNFSSLNRGNGSGAIDKDAIESVRNFNGRYIPISGSSIKIHENNSAYADSSNAEKSLGARWNTSEWDTTSSPNNWYGAIVGEITQSEISFNMASSKSGNIWFAFNSNINAIGVPTKPVAPTAPTQPMYETEKPLEPAPVAPSYENEPTPPVKTPDQPEPSKPEEPTYETEKPLEPAPVAPSYENEPTPPVKTPDQPEPSKPEEPNYETEKPLEPAPVAPSYENEPTPPVKIPDQPEPSKPEEPTYDPLPTPPLAPTPKQLPTPPVVPTVHFHYSSLLAQPQINKEIKNEDGVDIDRTLVAKQSIVKFELKTEALTAGRPKTTSFVLVDPLPTGYKFDLDATKAASTGFDTTYDEASHTVTFKATDETLATYNADLTKPVETLHPTVVGRVLNDGATYTNNFTLTVNDAYGIKSNVVRVTTPGKPNDPDNPNNNYIKPTKVNKNKEGLNIDGKEVLAGSTNYYELTWDLDQYKGDKSSKEAIQNGFYYVDDYPEEALDVRPDLVKVADEKGNQVSGVSVQQYDSLEAAPKKVQDLLKKANITVKGAFQLFSADNPEEFYKQYVATGTSLVITDPMTVKSEFGKTGGKYENKAYQIDFGNGYATEVVVNNVPKITPKKDVTVSLDPTSENLDGQTVQLYQTFNYRLIGGLIPQNHSEELEDYSFVDDYDQAGDQYTGNYKTFSSLNLTMKDGSVIKAGTDLTSQTTAETDATNGIVTVRFKEDFLQKISLDSPFQAETYLQMRRIAIGTFENTYVNTVNKVAYASNTVRTTTPIPRTPDKPTPIPTPKPKDPDKPETPKEPKVPSPKVEDPSAPIPVSVGKELTTLPKTGTNDATYMPYLGLAALVGFLGLGLAKRKED
glycan array binding signal (z-score) [1]: 0.486
glycan array binding signal (z-score) [2]: 0.017
glycan array binding signal (z-score) [3]: 2.31
glycan array binding signal (z-score) [4]: -0.556
glycan array binding signal (z-score) [5]: 0.761
glycan array binding signal (z-score) [6]: -0.041
glycan array binding signal (z-score) [7]: 0.242
glycan array binding signal (z-score) (Gal(a1-3)Gal(b1-3)GlcNAc): -0.597
glycan array binding signal (z-score) (Gal(a1-4)Gal(b1-4)Glc): -1.22
glycan array binding signal (z-score) (Gal(a1-6)Glc): 0.072
glycan array binding signal (z-score) [8]: -0.672
glycan array binding signal (z-score) [9]: 1.1
glycan array binding signal (z-score) [10]: -1.62
glycan array binding signal (z-score) [11]: 0.616
glycan array binding signal (z-score) [12]: -0.283
glycan array binding signal (z-score) [13]: 1.07
glycan array binding signal (z-score) (Gal(b1-4)Glc): -0.34
glycan array binding signal (z-score) [14]: 1.08
glycan array binding signal (z-score) [15]: 5.73
glycan array binding signal (z-score) [16]: -1.35
glycan array binding signal (z-score) [17]: 0.344
glycan array binding signal (z-score) [18]: 0.985
glycan array binding signal (z-score) [19]: -0.859
glycan array binding signal (z-score) (Glc(b1-6)Glc): -1.1
glycan array binding signal (z-score) [20]: -0.557
glycan array binding signal (z-score) [21]: 3.03
glycan array binding signal (z-score) (Man(a1-6)Man): 2.65
glycan array binding signal (z-score) (Man(b1-4)GlcNAc): -0.696
glycan array binding signal (z-score) [22]: 0.045
glycan array binding signal (z-score) [23]: 0.022
glycan array binding signal (z-score) [24]: 3.2
glycan array binding signal (z-score) [25]: 1.36
glycan array binding signal (z-score) [26]: 0.081
glycan array binding signal (z-score) [27]: 2.25
glycan array binding signal (z-score) [28]: 2.4
glycan array binding signal (z-score) [29]: 0.179

— the supplement of paper PMC8728848
